Source: PubChem
SRC2 inh = inhibition of GAL4-SRC2 driven luciferase reporter, primary screen, SRC2 inhibitor project, cell-based, luminescence | AID 651957, 2012 | 0.17% of 370,000 active | inhibition, % at 9 µM | HEK293 GAL4-SRC2 luciferase reporter;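 active means inhibition above the mean inhibition of all tested compounds plus 3 SD, set per campaign, cut at about 52% in these data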
NR5A2 inv ag = LRH-1 (NR5A2) inverse agonists, primary screen, cell-based, luminescence, HEK293T, StAR-luciferase reporter. Nuclear receptor subfamily 5 group A member 2 (Homo sapiens), O00482. LRH-1 transfected, 24 h. inhibition, % at 3.6 µM. 0.13% of 360,000 active. AID 602396, 2012;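 active means inhibition above the mean inhibition of all tested compounds plus 3 SD, cut at about 73% in these data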
GalR3 antagonist = GalR3 antagonists in HEK293 cells, primary screen, cell-based, fluorescence readout. Galanin receptor type 3 (Homo sapiens), O60755. HEK293 GalR3-CNG cAMP membrane potential fluorescence; galR3 body fused to GalR1 C-terminus. inhibition, % at 3 µM. AID 651719, 2012. 0.44% of 360,000 active;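 active means inhibition above the screen-wide average plus 3 SD, cut at about 13% in these data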;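 further: forskolin and galanin both at EC90 stimulate the cells; cAMP rise reported by CNG channel membrane potential dye signal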
SRC3 inh = SRC3 coactivator transcriptional activity inhibitors, primary screen, cell-based, luminescence; Nuclear receptor coactivator 3 (Homo sapiens), Q9Y6Q9; HEK293 GAL4-SRC3 luciferase reporter; inhibition, % at 3.6 µM; 0.17% of 360,000 active;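 active means inhibition above a per-campaign cutoff, the mean of all compounds plus 3 SD, cut at about 60% in these data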;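 further: higher means less SRC3-driven luciferase light from the GAL4 reporter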
SRC1 inh = SRC1 coactivator transcriptional activity inhibitors, primary screen, cell-based, luminescence; Nuclear receptor coactivator 1 (Homo sapiens), Q15788; 0.12% of 360,000 active; HEK293 GAL4-SRC1 luciferase reporter; inhibition, % at 3.6 µM; AID 588354, 2011;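 active means inhibition above the campaign mean plus 3 SD, with each screening campaign given its own cutoff, cut at about 60% in these data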
NR2F2 inh = NR2F2 transcriptional activity inhibitors, primary screen, cell-based, luciferase reporter, HEK293T, luminescence; COUP transcription factor 2 (Homo sapiens), P24468; HEK293T NGFI-A luciferase reporter; inhibition, % at 8.6 µM; 0.7% of 370,000 active; AID 686940, 2013;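 active means inhibition above a per-plate cutoff, mean inhibition of test wells between control levels plus 3 SD, cut at about 38% in these data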;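 further: cells cotransfected with COUP-TFII expression vector driving the NGFI-A reporter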
Target sequence (P24468 whole entry, looked up): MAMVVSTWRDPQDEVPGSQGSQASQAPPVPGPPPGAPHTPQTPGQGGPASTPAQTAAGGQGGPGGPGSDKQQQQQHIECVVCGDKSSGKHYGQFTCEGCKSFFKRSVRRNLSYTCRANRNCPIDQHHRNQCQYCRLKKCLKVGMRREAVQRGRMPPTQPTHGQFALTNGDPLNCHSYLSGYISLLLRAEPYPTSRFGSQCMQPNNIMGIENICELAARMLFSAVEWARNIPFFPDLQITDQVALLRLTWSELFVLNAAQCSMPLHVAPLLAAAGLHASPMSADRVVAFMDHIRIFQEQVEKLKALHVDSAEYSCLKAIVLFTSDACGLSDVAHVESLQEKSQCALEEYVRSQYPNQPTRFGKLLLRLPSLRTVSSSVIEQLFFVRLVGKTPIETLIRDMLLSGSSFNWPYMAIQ
VP16 Luc counter = Gal4-VP16 luciferase reporter inhibitors, counter-screen for COUP-TFII antagonist project, cell-based, luminescence, HEK293 | shares compounds with NR2F2 inh | 25% of 2,500 active | AID 687007, 2013 | inhibition, % at 8.5 µM; in the data active means inhibition above about 13%
NR2F2 inh conf = NR2F2 transcriptional activity inhibitors, confirmation, cell-based, luciferase reporter, HEK293, triplicate. shares compounds with NR2F2 inh. HEK293 NGFI-A luciferase reporter, luminescence. inhibition, % at 8.5 µM. 45% of 2,500 active. AID 687008, 2013;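 active means mean inhibition over three repeats above a set limit taken from the earlier primary screen, cut at about 38% in these data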
Large screens that a line does not name were inactive (follow-up assays come after a bar, where shown). In the library only some 1.1% were active in any assay of this set; here they are far more common.

Fc1ccc2[nH]c3c(N4CCc5ccccc5C4)ncnc3c2c1	NR2F2 inh 74 | VP16 Luc counter inactive | NR2F2 inh conf 70
O=C1C(=O)N(CCN2CCOCC2)C(c2ccccn2)/C1=C(/O)c1ccc(F)cc1 (configuration not stated)	none
Cc1ccc(OCC(=O)NC(=S)Nc2ccccn2)c(Br)c1	NR2F2 inh 50 | VP16 Luc counter inactive | NR2F2 inh conf inactive
CCOc1ccc(-n2c(SCC(=O)Nc3ccc(S(=O)(=O)Nc4cc(C)nc(C)n4)cc3)nnc2-c2ccc(C)cc2)cc1	none (no result: NR5A2 inv ag, GalR3 antagonist, SRC3 inh, SRC1 inh)
COC(=O)[C@]12C[C@H](CC(=O)NCC3CCCCC3)C(=O)N(Cc3cccc4ccccc34)C1=C[C@H](C1CCCC1)O[C@@H]2C	none (no result: NR5A2 inv ag, GalR3 antagonist, SRC3 inh, SRC1 inh)
CCOc1ccc(-n2c(SCC(=O)c3ccccc3Cl)nnc2-c2ccncc2)cc1	none (no result: NR5A2 inv ag, GalR3 antagonist, SRC3 inh, SRC1 inh)
Cc1c(/C(O)=C2/C(=O)C(=O)N(CCN3CCOCC3)C2c2ccccn2)cnn1-c1ccccc1 (configuration not stated)	SRC2 inh 80, NR5A2 inv ag 83, SRC3 inh 85, SRC1 inh 84, NR2F2 inh 100 | VP16 Luc counter 31 | NR2F2 inh conf 39
O=C1CC(c2ccc3c(c2)OCO3)Sc2nc3ccccc3n21 (configuration not stated)	NR2F2 inh 42 | VP16 Luc counter inactive | NR2F2 inh conf inactive
CCN(CC(=O)Nc1c(F)cccc1F)C(=O)CSCC(=O)Nc1cc(C)on1	none
COc1cccc(CN(C)C(=O)c2cccc(S(=O)(=O)N3CCN(Cc4ccccc4)CC3)c2)c1OC	none
CC(=NCc1ccco1)c1c(C)[nH]n(-c2nc3ccccc3s2)c1=O	NR2F2 inh 61.6 | VP16 Luc counter inactive | NR2F2 inh conf inactive
Cc1[nH]nc2ncc(C(=O)c3ccccc3O)cc12	NR2F2 inh 38 | VP16 Luc counter 15 | NR2F2 inh conf inactive
O=C1CCC[C@H]2C[C@H](NCc3ccc(Br)cc3)CC[C@]23CCCN13	none (no result: SRC2 inh, NR5A2 inv ag, GalR3 antagonist, SRC3 inh, SRC1 inh)
C=CCOC(=O)N1CCC(NS(=O)(=O)c2ccc3c(c2)CCN3C(C)=O)CC1	none (no result: NR5A2 inv ag, GalR3 antagonist, SRC3 inh, SRC1 inh)
CCCN1C=CC(=C2C(=O)c3ccccc3C2=O)C=C1	SRC2 inh 85.3, SRC3 inh 66.8, NR2F2 inh 85.1 | VP16 Luc counter 72.9 | NR2F2 inh conf 84.9
C=CCN(C)CC#Cc1ccccc1C	none (no result: NR5A2 inv ag, GalR3 antagonist, SRC3 inh, SRC1 inh)
CCN(CC)S(=O)(=O)c1cccc(C(=O)Nc2ccc(C#N)cc2)c1	NR2F2 inh 55 | VP16 Luc counter inactive | NR2F2 inh conf 40
Cc1nc2c(-c3ccc(F)cc3)cnn2c(N)c1-c1ccccc1	SRC2 inh 70, SRC3 inh 71, SRC1 inh 70, NR2F2 inh 82 | VP16 Luc counter 32 | NR2F2 inh conf 82
O=C(O)c1cccc(CSc2nnc(-c3ccc(Cl)cc3)o2)c1	SRC2 inh 55, NR2F2 inh 40 | VP16 Luc counter 37 | NR2F2 inh conf inactive
O=C(NN=Cc1ccc(-c2ccccc2)cc1)c1cc(-c2ccc(Cl)cc2)n[nH]1	none (no result: NR5A2 inv ag, GalR3 antagonist, SRC3 inh, SRC1 inh)
Cc1ccc(NC2=C(Cl)C(=O)OC2OC(C)C)cc1 (configuration not stated)	none
COc1ccc(-c2c(C)nc3c(-c4ccc(F)cc4)cnn3c2N)cc1	none
O=C(Nc1ccccc1)C1=C[C@H](C2CCCCC2)C[C@H](OCCCCO)O1	none
